According to PubChem BioAssay:
Measured potencies and affinities stand elsewhere. Inconclusive results are not listed. Activity calls are given as the source filed them. The rule behind the calls is not given here.

Assay: NIH:OVCAR-3 ovarian cancer cell cytotoxicity, dose response, PAX8 inhibitor project, plate reader, dry powder samples (AID 743044)
Details: NIH:OVCAR-3 ovarian cancer cell viability; max activity: at 35 µM, hits give low values unless noted; series mostly up to 50 µM; activity change, negative = cytotoxicity: at the top concentration

| SMILES | max activity | activity change, negative = cytotoxicity |
| --- | --- | --- |
| C[C@@H]1CCCCO[C@@H](CN(C)Cc2ccc(C(F)(F)F)cc2)[C@H](C)CN([C@@H](C)CO)C(=O)c2cc(NS(=O)(=O)c3ccc(Cl)cc3)ccc2O1 | -25.4% [at 8 µM, hits give low values] (inactive) | – |
| COc1ccc2c3c([nH]c2c1)[C@@H](CO)N(C(=O)Nc1cccc(F)c1)CC31CCN(S(=O)(=O)c2cccc(C)c2)CC1 | -9.13% [at 8 µM, hits give low values] (inactive) | – |
| O=C(CN1C(=O)c2ccccc2S1(=O)=O)c1ccc(Cl)cc1Cl | – | 10.8% (inactive) |
| C[C@H]1CCCCO[C@@H](CN(C)Cc2ccncc2)[C@@H](C)CN([C@@H](C)CO)C(=O)c2cc(NC(=O)Nc3ccc(C(F)(F)F)cc3)ccc2O1 | -18.9% [at 16 µM, hits give low values] (inactive) | – |
| O=C(C1CCC1)N1CCCCN2[C@H](CO)[C@H](c3ccc(-c4cccc(F)c4)cc3)[C@H]2C1 | 7.58% [at 0.26 µM, hits give low values] (inactive) | – |
| C[C@H]1CCCCO[C@H](CN(C)C(=O)Nc2ccc(C(F)(F)F)cc2)[C@@H](C)CN([C@@H](C)CO)C(=O)c2cc(NS(=O)(=O)c3cccs3)ccc2O1 | -51.4% (inactive) | – |
| C[C@@H]1CN([C@@H](C)CO)C(=O)c2cc(N(C)C)ccc2O[C@@H](C)CCCCO[C@H]1CN(C)S(=O)(=O)c1ccc(F)cc1 | 16.1% [at 0.26 µM, hits give low values] (inactive) | – |
| COc1ccc(NC(=O)Nc2ccc3c(c2)C(=O)N([C@@H](C)CO)C[C@@H](C)[C@@H](CN(C)Cc2ccc(C(F)(F)F)cc2)O3)cc1 | -14.9% [at 0.5 µM, hits give low values] (inactive) | – |
| COc1ccc(S(=O)(=O)Nc2ccc3c(c2)C(=O)N([C@H](C)CO)C[C@H](C)[C@H](CN(C)S(=O)(=O)c2ccc(F)cc2)OCCCC[C@H](C)O3)cc1 | -7.5% (inactive) | – |
| COc1cccc(-c2ccc3c(c2)[C@@H]2[C@@H](CCN2S(=O)(=O)c2ccccc2C)[C@H](CO)N3C)c1 | -25.8% [at 30 µM, hits give low values] (inactive) | – |
| C[C@H]1CCCCO[C@H](CN(C)Cc2ccc(C(F)(F)F)cc2)[C@@H](C)CN([C@@H](C)CO)C(=O)c2cc(NC(=O)Nc3ccc(F)cc3)ccc2O1 | -16.7% (inactive) | – |
| C[C@H]1CN([C@@H](C)CO)S(=O)(=O)c2ccc(C#Cc3ccccc3F)cc2O[C@H]1CN(C)C(=O)c1ccc2c(c1)OCO2 | -13% (inactive) | – |
| O=S(=O)(c1ccccc1F)N1CC[C@@H]2[C@H](CO)Nc3ccc(C4=CCCCC4)cc3[C@@H]21 | 8.04% (inactive) | – |
